Drawing on PubChem BioAssay (NCI), this text covers growth inhibition for 43 compounds.

The panel holds about 79,000 compounds, 15% with a hit somewhere; the sample as a whole holds those more often. A number with no mark means an inactive call. Active and inactive are the calls of the source. No stated cut-off is given here; in the data, active means growth inhibition above about 70%; inactive means the rest.

Test [1] can be described thus: NCI Yeast Anticancer Drug Screen. Data for the rad50 strain (AID 155).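 Further: 0% = growth of vehicle-only cultures of the same strain.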 Particulars: S. cerevisiae rad50 strain growth inhibition; at 50.0 µM; active compounds read high. An outline of the steps:
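Readout: growth inhibition relative to vehicle-treated cultures. Compound exposure was carried out in a genetically defined yeast strain deficient in DNA damage repair.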

Test [2] is described as follows: NCI Yeast Anticancer Drug Screen. Data for the mec2-1 strain (AID 157). Conditions: S. cerevisiae mec2-1 strain, at 50.0 µM, active compounds read high. An outline of the steps: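 Using mec2-1 yeast: add compound, measure growth, express inhibition versus vehicle-treated cultures.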
Test [3] in a line: NCI Yeast Anticancer Drug Screen. Data for the sgs1 mgt1 strain (AID 161).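 Further: 0% = growth of cultures given vehicle only.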 Particulars: S. cerevisiae sgs1 mgt1 strain, at 50.0 µM, active compounds read high. An outline of the steps:
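Growth of a repair-deficient yeast mutant was monitored after compound treatment and expressed as inhibition relative to vehicle-treated cultures.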

Test [4] can be described thus: NCI Yeast Anticancer Drug Screen. Data for the cln2 rad14 strain (AID 165).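 Further: 0% = growth equal to vehicle treated cultures.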 Conditions: S. cerevisiae cln2 rad14 strain, at 50.0 µM, active compounds read high. An outline of the steps:
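Yeast strain cln2 rad14, bearing defects in cell cycle control and DNA repair, serves as the test system; values reflect growth inhibition compared with vehicle.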

The nature of test [5]: NCI Yeast Anticancer Drug Screen. Data for the mlh1 rad18 strain (AID 175). Conditions: S. cerevisiae mlh1 rad18 strain growth inhibition; at 50.0 µM; active compounds read high. An outline of the steps: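 Steps: expose repair-defective yeast to compound; measure growth; express inhibition against vehicle-treated controls.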
Test [6] is described as follows: NCI Yeast Anticancer Drug Screen. Data for the bub3 strain (AID 167). Particulars: S. cerevisiae bub3 mutant strain, at 50.0 µM, active compounds read high. An outline of the steps:
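Readout: yeast growth inhibition, expressed relative to vehicle-only wells. The test organism is a mutant strain from a panel with lesions in DNA repair or checkpoint genes.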

Take `OC(CC1CCCC(CC(O)c2ccccc2)N1CCc1ccccc1)c1ccccc1` (configuration not stated): the growth inhibition is 24.8% in test [1]; -1.3% in test [2]; 22.4% in test [3]; 35.4% in test [4]; 21.2% in test [5].

Consider `CN1C(=S)CSc2ccccc21`, for which the growth inhibition in test [1] is -8.5%; in test [2] it was -4%; in test [3] it was -11.3%; in test [4], 26%; in test [5], 1.85%.

Take `Cc1ccc(NC(=S)N/C=C(\c2ccccc2)S(=O)Cc2ccccc2)c(C)c1` (configuration not stated): the growth inhibition in test [1] was 8%; in test [2], -22.1%; in test [3], -8%; in test [4] it was 15.7%; in test [5] it was 1.8%.

On to `Cc1ccc(Cl)nn1`, for which the growth inhibition in test [1] is 10%; in test [2] it was -1.25%; in test [3] it was -2.55%; in test [4] it was -3.3%; in test [5] it was 2.1%.

In the case of `Cc1cc(-c2ccc(N=Nc3c(C)nn(-c4ccc(S(=O)(=O)O)cc4)c3O)c(C)c2)ccc1N=Nc1ccc(O)c(C(=O)O)c1`, the growth inhibition in test [1] is 26%; in test [2] it was 12.4%; in test [3], 26.2%; in test [4] it was 20.9%; in test [5], 21%.

For `CN(C)C(=O)C1CCC(CC2CCCCC2)CC1` (configuration not stated), the growth inhibition in test [1] is 99.1% (active); in test [2], 99.2% (active); in test [3], 99% (active); in test [4] it was 96.3% (active); in test [5], 80.9% (active).

Take `CCC/C(=N/NC(N)=O)c1ccco1`: the growth inhibition in test [1] was -2.85%; in test [2], -1.55%; in test [3] it was -8.15%; in test [4], -2.25%; in test [5] it was -0.3%.

`COc1ccc(CCNC(=S)NN)cc1OC`: the growth inhibition in test [1] is -15.7%; in test [2] it was -23.6%; in test [3] it was -7.35%; in test [4], -23.5%; in test [5], -28.7%.

On to `COC(=O)Nc1cc2c3c(c1)CCCN3CCC2`, for which the growth inhibition in test [1] is -6.35%; in test [2] it was -4.05%; in test [3], -2.2%; in test [4] it was -10.2%; in test [5], 1.8%.

For the compound `COC(=O)/C=C(C)/C=C/c1cc(C(C)=O)c(C)o1`, the growth inhibition in test [1] was -2.25%; in test [2], -2.95%; in test [3], 7.85%; in test [4], -12.3%; in test [5], -7.05%.

As for `O=C(O)C#Cc1ccccc1[N+](=O)[O-]`, the growth inhibition in test [1] was 21.1%; in test [2] it was 25.1%; in test [3], 11.3%; in test [4] it was -15.4%; in test [5], 9.35%.

`C[N+](C)(C)CCOC(=O)C(c1ccccc1)C1(O)CCCC1` (configuration not stated): the growth inhibition is 33.6% in test [1]; -16.1% in test [2]; 12.7% in test [3]; -24.4% in test [4]; 22.3% in test [5].

With `Cc1ccc(C(C#N)c2ccc(N)cc2)cc1` (configuration not stated), the growth inhibition in test [1] was 21.9%; in test [2], -21.3%; in test [3], 29.9%; in test [4], 17.1%; in test [5], 32.5%.

Regarding `C/C=C/C(=O)OCCCCCCCCCCCCCCCCCC`, the growth inhibition in test [1] was 13.7%; in test [2], -23.8%; in test [3] it was 11.7%; in test [4], 8%; in test [5] it was 21%.

Regarding `CCCCCCCOCC(=O)OC`, the growth inhibition is 3.6% in test [1]; -0.7% in test [2]; 2% in test [3]; -21.2% in test [4]; 10.2% in test [6]; 1.45% in test [5].

On to `CCc1cc2c(O)c(c1)Cc1cc(CC)cc(c1O)Cc1cc(CC)cc(c1O)Cc1cc(CC)cc(c1O)Cc1cc(CC)cc(c1O)Cc1cc(CC)cc(c1O)Cc1cc(CC)cc(c1O)C2`, for which the growth inhibition was 6.55% in test [1]; 27.2% in test [2]; 19.8% in test [3]; 6.5% in test [4]; 17.3% in test [5].

In the case of `CSc1nc2c(nnn2C2OCC(O)C(O)C2O)c(=O)[nH]1` (configuration not stated), the growth inhibition in test [1] was -10.7%; in test [2], -0.5%; in test [3], -11.9%; in test [4] it was -4.3%; in test [5] it was 6.4%.

For `CCN(CC)CCN(N)CCN(CC)CC`, the growth inhibition is 20.6% in test [1]; -24.8% in test [2]; -1.2% in test [3]; -1.5% in test [4]; -17.2% in test [5].

Consider `CC(=O)NC(c1ccccc1)(c1ccccc1)c1ccccc1`, for which the growth inhibition in test [1] was 12.1%; in test [2], 8.15%; in test [3], 14.8%; in test [4], 5.2%; in test [5], 19.5%.

Take `Nc1ccc(Br)c2ccccc12`: the growth inhibition is 33.4% in test [1]; 22.1% in test [2]; 16.8% in test [3]; 19.4% in test [4]; 46.4% in test [5].

`O=Cc1ccc2c(c1)CC1(Cc3ccccc3C1)C2`: the growth inhibition is -3.35% in test [1]; -47.8% in test [2]; -10.8% in test [3]; -7.2% in test [4]; -30.3% in test [5].

On to `COc1cc2c(cc1OC)C(=O)C1(CO)COC(=O)C1C2` (configuration not stated), for which the growth inhibition in test [1] is -7.7%; in test [2] it was -19%; in test [3], -2.15%; in test [4], -1.4%; in test [6], -1%; in test [5] it was 5.9%.

Regarding `CN=C(NC)C(c1ccccc1)c1ccccc1`, the growth inhibition in test [1] was -0.5%; in test [2] it was -9.7%; in test [3], -5.7%; in test [4], -15.8%; in test [5], -9.3%.

Regarding `CC[P+](C)(C)c1ccccc1`, the growth inhibition in test [1] was 30.9%; in test [2], -0.8%; in test [3], 2.1%; in test [4], 7.55%; in test [5], 2.75%.

Take `OC(CNc1ccc(Cl)nn1)c1ccccc1` (configuration not stated): the growth inhibition in test [1] was -3.35%; in test [2], -10.3%; in test [3], 21%; in test [4] it was 13.4%; in test [5], -15.2%.

Consider `NC(=O)N1CCCCN1C(N)=O`, for which the growth inhibition was 9.9% in test [1]; -7.95% in test [2]; -1.6% in test [3]; -55% in test [4]; -4.65% in test [5].

On to `ON=C(C1CCCCC1)C1CCCCC1`, for which the growth inhibition is -7.35% in test [1]; -29.1% in test [2]; -13% in test [3]; -37.6% in test [4]; -32.9% in test [5].

`Nc1ccc(C(=O)Nc2ccc3c(ccc4ccccc43)c2)cc1`: the growth inhibition in test [1] was -5.8%; in test [2], 2.35%; in test [3], 13.8%; in test [4] it was 1.75%; in test [5], 2.35%.

For the compound `N#CCCN(C1=NN(C(=O)CC(=O)Nc2ccc(Cl)cc2)C(c2ccccc2)C1)c1ccc(Cl)cc1` (configuration not stated), the growth inhibition is 14.3% in test [1]; -13.7% in test [2]; -17.6% in test [3]; 10.7% in test [4]; -5.55% in test [6]; -8.35% in test [5].

In the case of `Cc1ccc(NCC(O)CN2CCCC2)cc1` (configuration not stated), the growth inhibition in test [1] was 12.3%; in test [2], 5.35%; in test [3], 12.5%; in test [4], -26.4%; in test [5], 12.1%.

For `COc1cc(/C=C/C(=O)c2ccccc2O)cc(OC)c1OC`, the growth inhibition in test [1] is -1%; in test [2], -17.1%; in test [3], 16.4%; in test [4] it was -6.35%; in test [5], 13.8%.

Take `CCOC(=O)/C(=C\c1ccccc1Cl)C(C)=O`: the growth inhibition in test [1] was 99.3% (active); in test [2], 98.8% (active); in test [3], 99.5% (active); in test [4], 98.5% (active); in test [5] it was 99.5% (active).

Take `N#CC(c1cccs1)C1CCCCC1` (configuration not stated): the growth inhibition was 9.4% in test [1]; -0.5% in test [2]; 2.05% in test [3]; -11.8% in test [4]; -1.3% in test [5].

Consider `CCOC(=O)CCC(NC(=O)c1ccc([N+](=O)[O-])cc1)C(=O)OCC` (configuration not stated), for which the growth inhibition is 29.6% in test [1]; -32.3% in test [2]; -7.3% in test [3]; -86.5% in test [4]; 26.1% in test [5].

In the case of `COc1cc(Cc2cc(OC)c(OC)c(OC)c2)ccc1O`, the growth inhibition in test [1] is -23.4%; in test [2], -8.5%; in test [3], -8.5%; in test [4] it was -2.6%; in test [5] it was 9.5%.

As to `COc1ccc(N=C2SC(=N/N=c3\sc4ccccc4n3C)SC2=Nc2ccc(OC)cc2)cc1`, the growth inhibition was 4.15% in test [1]; -32.9% in test [2]; -2.9% in test [3]; -41.1% in test [4]; -12.7% in test [5].

As to `CNC(=S)NC`, the growth inhibition is 11.9% in test [1]; 11.1% in test [2]; 13.4% in test [3]; -51.1% in test [4]; -13.8% in test [5].

Turning to `COc1cc(C(=O)CC(=O)Cc2ccc3ccccc3n2)cc(OC)c1OC`, the growth inhibition in test [1] is 2.75%; in test [2], 1.3%; in test [3], 0.9%; in test [4] it was -15.7%; in test [5], 38.2%.

Take `COc1cc(NC(C)CCCN)c2nccc(C)c2c1` (configuration not stated): the growth inhibition was 16.2% in test [1]; 12.2% in test [2]; -27.1% in test [3]; -8.15% in test [4]; -36.9% in test [5].

In the case of `NC(=O)c1cnn(CCO)c1N`, the growth inhibition is 0.2% in test [1]; -3.35% in test [2]; 2.55% in test [3]; -15.6% in test [4]; 12.6% in test [5].

For `COc1cc2c(c(OC)c1OC)-c1ccc(SC)c(=O)cc1C(N=C(NC1OCC(OC(C)=O)C(OC(C)=O)C1OC(C)=O)SN(NC(=O)OCc1ccccc1)C(=O)OCc1ccccc1)CC2` (configuration not stated), the growth inhibition was 5.6% in test [1]; 10.4% in test [2]; 24.4% in test [3]; -1.55% in test [6]; 32.3% in test [5].

For the compound `CCN(CC)C(=O)c1cc2c(cc1[N+](=O)[O-])OCO2`, the growth inhibition in test [1] is -0.6%; in test [2] it was -15.4%; in test [3], 3.65%; in test [6], 1.25%; in test [5], -18.4%.

`CC(=O)CC1(O)C(=O)C(C(C)(C)C)=CC2(C(C)(C)C)OC12` (configuration not stated): the growth inhibition is 2.25% in test [1], -13.1% in test [2], -3.45% in test [3] and 6.25% in test [6].
